Compound activity: PubChem BioAssay, several laboratories
Hits are enriched below; roughly 2.1% of the tested compounds scored in any of these assays.
aDG glyco act – activators of alpha-DG glycosylation, primary screen, uHTS, Pro5-aDG cells, AlphaScreen; alpha-DG glycosylation AlphaScreen (IIH6); 0% Pro5, 100% B10-LARGE cell signal; 360,000 tested, 0.22% active; AID 624168, 2012; activation, % at 10 µM;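 active = activation of at least 8% versus controls, or a plate z-score of at least 8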;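 note: Pro5 are CHO cells carrying HIG-tagged alpha-DG that lacks glycosylation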
Env fusion inh – inhibitors of HIV-1 Env-driven cell-cell fusion, primary screen, HeLa-JRFL effector, CEM21 target cells, luciferase; 360,000 tested, 1.1% active; AID 651610, 2012; inhibition, % at 12.3 µM;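 active = mean replicate inhibition score of at least 50 and every replicate individually at or above 50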
GalR3 antag – GalR3 antagonists in HEK293 cells, primary screen, cell-based, fluorescence readout; Galanin receptor type 3 (Homo sapiens), O60755; HEK293 GalR3-CNG cAMP membrane potential fluorescence; galR3 body fused to GalR1 C-terminus; inhibition, % at 3 µM; 360,000 tested, 0.44% active; AID 651719, 2012;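 active = inhibition above the screen-wide average plus 3 SD, cut at about 13% in these data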;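 note: forskolin and galanin both at EC90 stimulate the cells; cAMP rise reported by CNG channel membrane potential dye signal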
Target sequence (O60755 1-299 limits assumed): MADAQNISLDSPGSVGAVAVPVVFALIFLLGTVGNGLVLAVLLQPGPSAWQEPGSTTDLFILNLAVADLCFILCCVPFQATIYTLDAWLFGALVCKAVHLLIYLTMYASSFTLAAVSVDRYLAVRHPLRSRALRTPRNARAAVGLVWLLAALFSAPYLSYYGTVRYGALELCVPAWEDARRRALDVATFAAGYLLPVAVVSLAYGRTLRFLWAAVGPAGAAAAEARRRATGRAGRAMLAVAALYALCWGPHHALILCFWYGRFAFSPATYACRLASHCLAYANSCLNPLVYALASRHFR
Gli-Sufu block – Gli-Sufu pathway antagonists, primary screen, luciferase luminescence, Sufu-KO-LIGHT cells, uHTS | Sufu-KO-LIGHT fibroblasts, Gli luciferase reporter luminescence | inhibition, % at 5 µM | 340,000 tested, 0.74% active;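 active = inhibition above about 55%, limit read from the data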
NR2F2 inh – NR2F2 transcriptional activity inhibitors, primary screen, cell-based, luciferase reporter, HEK293T, luminescence; 370,000 tested, 0.7% active; AID 686940, 2013; HEK293T NGFI-A luciferase reporter; inhibition, % at 8.6 µM;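 active = inhibition above a per-plate cutoff, mean inhibition of test wells between control levels plus 3 SD, cut at about 38% in these data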;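 note: cells cotransfected with COUP-TFII expression vector driving the NGFI-A reporter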
Gli antag conf – Gli-SUFU pathway antagonists, confirmation, single concentration, luciferase luminescence, Sufu-KO-LIGHT cells. Gli luciferase reporter. 2,500 tested, 40% active. AID 602428, 2012. inhibition, % at 5 µM. shares compounds with Gli-Sufu block;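 active = mean inhibition at 5 µM reaching about 45%, limit read from the data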
SufuKO cytotox – cytotoxicity in Sufu-KO-LIGHT cells, confirmation, cytotoxicity control for Gli-SUFU antagonist project, cell-based, ATP luminescence, single concentration; shares compounds with Gli-Sufu block; cytotoxicity, % at 5 µM; 2,500 tested, 32% active; AID 651994, 2013;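 active = mean cytotoxicity at 5 µM above about 25%, limit read from the data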;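 note: cells exposed to compound overnight for roughly 16 to 18 hours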
Wnt3a counter – Wnt3a reporter signal inhibition, confirmation, counter-screen for Gli-SUFU antagonist project, Wnt-LIGHT cells, luminescence, single concentration; shares compounds with Gli-Sufu block; Wnt3a-driven luciferase reporter; inhibition, % at 6.25 µM; 2,500 tested, 20% active; AID 651995, 2013;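 active = mean inhibition above about 25%, limit read from the data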
Each line names hits and unclear results; the compound was inactive in the other large screens (follow-up assays come after a bar, where shown).

COCCNC(=O)c1cccc(OC2CCN(Cc3ccc(C(=O)OC)cc3)CC2)c1	Gli-Sufu block 59.9 | Gli antag conf inactive | SufuKO cytotox inactive | Wnt3a counter inactive
C/C(=C\C(=O)c1ccc(Br)cc1)NNC(=O)c1ccccc1	none | Gli antag conf inactive | SufuKO cytotox inactive | Wnt3a counter inactive
NNC(=O)c1csc(-c2cccc(C(F)(F)F)c2)n1	Gli-Sufu block 95 | Gli antag conf inactive | SufuKO cytotox inactive | Wnt3a counter inactive
COc1cc(C(=O)NCc2ccc(S(N)(=O)=O)cc2)ccc1OCC(=O)Nc1cccc(C(F)(F)F)c1	none (no result: Env fusion inh)
CC(Nn1cnnc1)c1cc(Cl)ccc1O (configuration not stated)	Gli-Sufu block 98 | Gli antag conf inactive | SufuKO cytotox inactive | Wnt3a counter inactive
C[C@@H]1CN([C@H](C)CO)C(=O)c2cc(C#CC3CCCC3)cnc2O[C@H]1CN(C)C(=O)Nc1ccccc1	none (no result: aDG glyco act, GalR3 antag, Gli-Sufu block, NR2F2 inh)
O=c1c2ccccc2nc2n1C(CSCc1ccc(Cl)cc1Cl)CS2 (configuration not stated)	none (no result: Env fusion inh) | Gli antag conf inactive | SufuKO cytotox 33 | Wnt3a counter inactive
COc1ccc(C)cc1-n1nnnc1SCc1csc(C)n1	none
CO[C@H]1CN(C)C(=O)c2cc(NS(=O)(=O)c3cccc(F)c3)ccc2OC[C@@H](C)NC[C@@H]1C	none (no result: aDG glyco act, GalR3 antag, Gli-Sufu block, NR2F2 inh)
S=C1NC[C@H](CC2CCCCC2)N1CC1CCCCC1	Gli-Sufu block 65.1 | Gli antag conf inactive | SufuKO cytotox inactive | Wnt3a counter inactive
COc1cc(C(C#N)N2CCCCC2)ccc1O (configuration not stated)	none (no result: Env fusion inh)
O=[N+]([O-])c1ccc(/C=[N+](\[O-])[C@@H]2CCCC[C@@H]2/[N+]([O-])=C/c2ccc([N+](=O)[O-])o2)o1	Gli-Sufu block 76 | Gli antag conf 67 | SufuKO cytotox inactive | Wnt3a counter inactive
CCOC(=O)c1sc(N/N=C/c2ccc(N(C)C)cc2)nc1C	none
CCCCn1c(=O)[nH]c(=O)c2c1nc(-c1ccc(-c3ccccc3)cc1)n2C	none | Gli antag conf inactive | SufuKO cytotox inactive | Wnt3a counter inactive
FC(F)Sc1ccc(-n2cc(-c3ccccc3)[n+]3c2CCC3)cc1	Gli-Sufu block 60 | Gli antag conf 59 | SufuKO cytotox 36 | Wnt3a counter inactive
Cc1ccc(S(=O)(=O)N2CCOCC2)cc1C(=O)NC1CCCC1	none
COc1ccc2c(c1)nc(SCC(=O)C(C)(C)C)n2C	Gli-Sufu block 64 | Gli antag conf inactive | SufuKO cytotox inactive | Wnt3a counter inactive
COc1ccc2c3c([nH]c2c1)[C@@H](CO)N(C(=O)c1cccnc1)CC31CCN(C(=O)Nc2cccc(F)c2)CC1	none (no result: aDG glyco act, GalR3 antag, Gli-Sufu block, NR2F2 inh)
Cc1oc(/N=C/c2ccc(Cl)cc2)c(C#N)c1C	Gli-Sufu block 71 | Gli antag conf inactive | SufuKO cytotox inactive | Wnt3a counter inactive
CCOC(=O)C(=CNc1cc(Cl)c(-c2ccco2)c(Cl)c1)C(=O)OCC	Gli-Sufu block 60 | Gli antag conf inactive | SufuKO cytotox inactive | Wnt3a counter inactive
COc1ccc(S(=O)(=O)Nc2ccccc2Cl)cc1NC(C)=O	none | Gli antag conf inactive | SufuKO cytotox inactive | Wnt3a counter inactive
